Screening data (PubChem)
An excerpt weighted towards active compounds, which were near 1.4% of everything screened.
RXFP1 ag: RXFP1 (human) receptor agonism; Potency, µM (titrated, usually from 57.5 µM), for inactives: at the top dose activation, usual class: activators; HEK293T-RXFP1 cAMP TR-FRET, 30 min; response scale: percent of porcine relaxin response, buffer zero; Q9HBX9; 370,000 compounds, 0.3% hits; also: potency is read from the fitted curve at half-maximal effect; % is scaled to controls: 0 for no effect and ±100 for the full control effect; nearly all actives have a fitted effect of over 60% in size
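HEK293 cells stably expressing RXFP1, treated 30 min at 37C with compounds plus PDE4 inhibitor Ro 20174; cAMP measured by HTRF TR-FRET. Normalized to buffer and 29 nM porcine relaxin; EC50 by Hill fit.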
PTHR1 ag: agonists of human PTHR1 parathyroid hormone receptor | Q03431 | HEK293 GP2 PTHR1 cells, GloSensor cAMP luminescence, 1 h | AID 743266 | 410,000 compounds, 0.075% hits | Potency, µM (top dose mostly 115 µM), for the others: at the top dose activation, hits mostly activators; also: potency is read from the fitted curve at half-maximal effect; nearly all actives have a fitted effect of over 55% in size
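HEK-293-derived GP2 cells expressing PTHR1 and a GloSensor cAMP reporter, 3,000/well, plated overnight, given luciferin plus IBMX (each 0.5 mM as added) for 1 h at 37 °C, then compound for 1 h at 37 °C. Luminescence was read after 15 min at room temperature.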
KCNH2 3.1 block: inhibitors of human KCNH2 3.1 potassium channel isoform. activity change, % (tested at about 1.8 µM). U2OS KCNH2 3.1, thallium flux FluxOr; stronger effect = lower value. AID 720553. 340,000 compounds, 0.95% hits;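 active = maximum activity change below -70%; inconclusive = maximum activity change from -70% to -50%; inactive = maximum activity change above -50%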;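 also: thallium influx rate constant from kinetic fluorescence after stimulation buffer; % is scaled to controls: 0 for no effect and ±100 for the full control effect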
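Thallium flux via FluxOr fluorescence (Red40 quencher, 45 min loading) in U2OS cells virally expressing the KCNH2 3.1 isoform (1.77 x 10^8 /mL virus, overnight at 37 C). Rate constants from 2-min kinetic reads post-stimulation, normalised to positive and negative controls.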
RXFP1 antagonist: RXFP1 (human) relaxin receptor antagonism; Q9HBX9; HEK293-RXFP1, relaxin-stimulated cAMP HTRF, 30 min; stronger effect = lower value; activity change, negative = inhibition, % at 57.5 µM; 350,000 compounds, 0.59% hits; AID 1259400;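 active = activity change of -60% or lower, but not beyond a set lower limit; inconclusive = change between -60% and -40%, or beyond the set limit; inactive = change above -40%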; also: % is scaled to controls: 0 for no effect and ±100 for the full control effect
KCNH2 WT inh: inhibitors of human wildtype KCNH2 potassium channel; Q12809; U2OS, BacMam KCNH2, thallium flux FluxOr; stronger effect = lower value; activity change, % at 1.84 µM; 340,000 compounds, 0.37% hits; AID 720551;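 active = maximum activity change below -70%; inconclusive = maximum activity change between -70% and -50%; inactive = maximum activity change above -50%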; also: % is scaled to controls: 0 for no effect and ±100 for the full control effect
Target sequence (Q12809 whole entry, looked up): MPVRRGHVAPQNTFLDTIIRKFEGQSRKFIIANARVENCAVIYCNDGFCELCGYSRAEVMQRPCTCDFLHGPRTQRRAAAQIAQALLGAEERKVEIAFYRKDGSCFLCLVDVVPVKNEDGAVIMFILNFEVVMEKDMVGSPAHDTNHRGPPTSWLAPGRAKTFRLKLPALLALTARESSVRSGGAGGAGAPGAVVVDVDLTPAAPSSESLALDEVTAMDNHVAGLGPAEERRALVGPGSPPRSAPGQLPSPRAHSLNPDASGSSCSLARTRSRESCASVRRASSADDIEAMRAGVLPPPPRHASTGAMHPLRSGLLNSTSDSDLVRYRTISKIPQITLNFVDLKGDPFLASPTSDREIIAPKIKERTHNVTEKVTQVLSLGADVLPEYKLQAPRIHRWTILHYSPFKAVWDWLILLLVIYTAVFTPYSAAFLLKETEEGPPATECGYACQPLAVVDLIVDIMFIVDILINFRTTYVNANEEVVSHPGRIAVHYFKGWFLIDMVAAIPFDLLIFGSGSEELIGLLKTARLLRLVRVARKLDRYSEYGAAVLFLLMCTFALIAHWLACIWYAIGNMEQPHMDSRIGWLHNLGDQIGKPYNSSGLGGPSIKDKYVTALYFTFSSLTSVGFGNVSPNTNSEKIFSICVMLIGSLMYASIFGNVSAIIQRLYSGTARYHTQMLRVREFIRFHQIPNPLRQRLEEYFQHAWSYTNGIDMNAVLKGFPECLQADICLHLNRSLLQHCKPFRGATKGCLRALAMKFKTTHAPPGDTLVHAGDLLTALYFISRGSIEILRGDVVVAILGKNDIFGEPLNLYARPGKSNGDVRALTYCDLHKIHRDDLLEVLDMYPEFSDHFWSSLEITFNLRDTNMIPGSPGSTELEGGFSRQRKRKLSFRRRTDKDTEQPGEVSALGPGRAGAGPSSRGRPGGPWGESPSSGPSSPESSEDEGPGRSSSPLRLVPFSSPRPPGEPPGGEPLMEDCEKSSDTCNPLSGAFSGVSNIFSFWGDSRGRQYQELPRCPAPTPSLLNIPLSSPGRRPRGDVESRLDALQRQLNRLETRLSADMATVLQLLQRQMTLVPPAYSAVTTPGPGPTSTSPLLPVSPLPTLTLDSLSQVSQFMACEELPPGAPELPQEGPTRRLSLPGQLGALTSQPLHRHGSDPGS
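U2OS cells were transduced with wild-type KCNH2 virus (2.03 x 10^8 / mL) for 4 h at room temperature, then cultured overnight at 37 C. Thallium flux was read with FluxOr dye. Rate constants were normalized to DMSO controls.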
GRP78 ERSR act: inducers of ER stress response in human glioma cells; U87-MG GRP78 promoter luciferase reporter, 16 h; 420,000 compounds, 0.02% hits; Potency, µM, inactives show at the top dose activation, hits mostly activators; also: potency is read from the fitted curve at half-maximal effect; series mostly up to about 76 µM; % of control where 0% means no effect; nearly all actives have a fitted effect of over 35% in size
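Stably transfected U87-MG human glioma cells carrying a GRP78-based luminescent sensor were seeded at 1000 cells/well, pin-dosed with compounds and incubated 16 h. Luciferase reagent was then added, and end-point luminescence was read after 10 min at room temperature.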
* hit, by the source's call; i = inactive; ? = inconclusive; / = no result shown; [ ] = another dose, or the depositor's remark. Unless noted, calls follow the shape of the dose curve; as a rule, active = well fitted curve in the direction sought with a large enough effect; inconclusive = small, poorly fitted or top-dose-only effect, or another doubt; inactive = no such curve, though single readings can be large; an effect the other way counts as inactive or inconclusive.

SMILES	RXFP1 ag	PTHR1 ag	KCNH2 3.1 block	RXFP1 antagonist	KCNH2 WT inh	GRP78 ERSR act
CCC(Sc1nc2cc3c(cc2c(=O)n1CCCC(=O)NCc1ccc(OC)cc1)OCO3)C(=O)NCCCOC (stereo unspecified)	-0.2%	i	/	-77.2*	/	-2.8%
O=c1c2ccccc2sn1-c1cc(S(=O)(=O)N2CCOCC2)ccc1N1CCCC1	0.7%	-9.8%[57.5 µM]	2.4	-61.8*	4.5	1.4%
CCOC(=O)/C(C#N)=C\c1ccc(N2CCN(C/C=C/c3ccccc3)CC2)cc1	1.8%	-28.6%	-83.4*	-14.0	-9.5	3.8%
COc1ccc(-c2cncc3nccn23)cc1OC	/	i	/	/	/	-3.7%
CCC(=O)Oc1ccc(C(=O)Nc2ccc([N+](=O)[O-])cc2)cc1	0.6%	-37.4%	9.3	-2.8	-158.9*	5.7%
COc1cccc(CNc2ncc(Br)cc2Br)c1O	3.0%	-61.4%[57.5 µM]	0.0	-78.0*	-1.4	6.8%
Cc1ccc(NC(=O)CN2C(=O)S/C(=C/c3ccc(O)c([N+](=O)[O-])c3)C2=O)cc1C	0.0%	-11.5%	-4.0	-62.5*	3.8	2.2%
COc1c2c(nc3occc13)C(CC=C(C)C)(OC)C(=O)C=C2 (stereo unspecified)	-0.4%	-36.5%	10.2	-62.5*	-23.5	-1.7%
Cc1cc(=O)[nH]c2nnc(SCc3cccc(C(F)(F)F)c3)n12	3.1%	?	/	-8.0	/	-3.9%
CC(C)=NNc1nc2c(c(=O)[nH]c(=O)n2C)n1CCc1ccccc1	-0.2%	i	-11.7	-69.8*	6.5	-3.7%
CCOc1ccc(-c2nc[nH]c2[N+](=O)[O-])cc1	-1.4%	?	-198.4*	-2.0	-8.5	-3.2%
O=C(Nc1ccc(Cl)c(Cl)c1)c1ccncc1	0.7%	i	2.1	3.4	-0.7	4.4%
CCCCC(CC)C(=O)NCC(C)NC(=O)C(CC)CCCC (stereo unspecified)	2.9%	-2.0%	-1.0	6.4	-2.6	-3.6%
Cc1ccc(C(=O)N/C(=C\c2cn(C)c3ccccc23)C(=O)NCCCn2ccnc2)cc1	-2.8%	-22.7%	8.9	-0.8	40.5	-5.9%
Cc1ccc(C(c2nnnn2Cc2cccs2)N2CCN(Cc3ccc4c(c3)OCO4)CC2)cc1 (stereo unspecified)	2.0%	-6.0%[57.5 µM]	-95.1*	-3.5	-109.8*	-3.6%
Cc1ccc(-n2cccn2)c(CN2CCCC(C(=O)c3ccc4c(c3)OCO4)C2)c1 (stereo unspecified)	-2.3%	i	-94.3*	-2.6	?	-4.2%
N#CC1=C2SCN(Cc3ccccc3)CN2C(=O)CC1c1cccs1 (stereo unspecified)	25.1µM*	i	-7.4	7.4	8.3	-2.1%
CCc1ccc2[nH]c(=O)c(CN(CCN(C)C)C(=S)NCc3ccco3)cc2c1	-1.3%	-20.1%	-0.9	-64.1*	13.8	-1.2%
OCC1(Cc2ccc(Cl)cc2)CCN(CCCc2ccccc2)CC1	0.0%	-12.8%	-89.2*	-10.1	?	-6.0%
O=C(CC1C(=O)NCCN1Cc1ccc(F)cc1)NCCN1CCCc2ccccc21 (stereo unspecified)	-2.3%	-4.3%	1.2	-0.1	/	1.2%
Cc1ccc(Cl)cc1-n1ncc2c(N3CCN(Cc4ccccc4)CC3)ncnc21	2.9%	-94.1%	/	-81.5*	/	-0.7%
